Structures are written as SMILES. Inconclusive results are not listed. A number with no mark means an inactive call. Activity calls are given as the source filed them. Unless noted, calls come from the whole dose curve; as a rule, active = well fitted curve in the direction sought with a large enough effect in the repeat runs; inconclusive = weak or mixed curves; inactive = no such curve, though single readings can be large; an effect the other way counts as inactive or inconclusive.

This note sets out measurements from PubChem BioAssay (Tox21).

Experiment [1] in a line: qHTS assay to identify small molecule agonists of the vitamin D receptor (VDR) signaling pathway - cell viability counter screen (AID 743224). Note: series mostly up to about 63 µM; % is set by controls: 0 for no effect and ±100 for the full control effect; nearly all actives have a fitted effect of over 50% in size. The essentials:
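In parallel with the bla FRET readout, cytotoxicity toward VDR-bla cells after 16 h compound exposure was assessed by CellTiter-Glo, with luminescence recorded after a 30 min room-temperature incubation.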
A general note: qHTS replaces the single test concentration by a dilution series.

Experiment [2] can be described thus: qHTS assay to identify small molecule antagonists of the vitamin D receptor (VDR) signaling pathway - cell viability counter screen (AID 743225). Note: % is set by controls: 0 for no effect and ±100 for the full control effect; nearly all actives have a fitted effect of over 50% in size. The essentials:
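VDR-UAS-bla HEK 293T cells were plated and incubated 4 h at 37C, then dosed with compound plus 3 nM (final) 1-alpha,25-dihydroxyvitamin D3 for 16 h. After the 2 h beta-lactamase read, viability in the same wells was read as CellTiter-Glo luminescence after 30 min at room temperature.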

The nature of experiment [3]: qHTS assay to identify small molecule agonists of the NFkB signaling pathway (AID 1159509; active = well fitted curve in the direction sought with a large enough effect in the signal ratio in the repeat runs, not every such curve was filed as active; the % refers to the signal ratio; note: series mostly up to about 61 µM; % is set by controls: 0 for no effect and ±100 for the full control effect). In short, it runs like this:
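Beta-lactamase reporter assay run in quantitative high-throughput format on an NF-kB-responsive ME-180 line, with 5 hr compound treatment and a FRET-based blue/green fluorescence readout.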

Experiment [4] can be described thus: qHTS assay to identify small molecule agonists of the NFkB signaling pathway - cell viability counter screen (AID 1159515; calls by dose curve; note: series mostly up to about 61 µM; % is set by controls: 0 for no effect and ±100 for the full control effect; nearly all actives have a fitted effect of over 55% in size). The essentials: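 Plate 2,000 NFkB-bla ME-180 cells/well; incubate overnight. Add compounds, 5 hr at 37 C. Add FRET substrate, 1.5 hr RT. Add CellTiter-Glo, 30 min RT; read luminescence.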
Experiment [5] is described as follows: qHTS assay to identify small molecule agonists of the endoplasmic reticulum stress response signaling pathway (AID 1159516; active = well fitted activation curve with a large enough effect in the signal ratio in the repeat runs, not every such curve was filed as active; the % refers to the signal ratio; note: % is set by controls: 0 for no effect and ±100 for the full control effect). The essentials:
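Beta-lactamase expression from the ER stress response element in HeLa reporter cells is quantified with the LiveBLAzer B/G FRET substrate, read at 405 nm excitation after 2 hr at room temperature, following 5 hr compound treatment at 37 C.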

Experiment [6] in a line: qHTS assay to identify small molecule agonists of the endoplasmic reticulum stress response signaling pathway - cell viability counter screen (AID 1159517; calls by dose curve; note: series mostly up to about 61 µM; % is set by controls: 0 for no effect and ±100 for the full control effect; nearly all actives have a fitted effect of over 50% in size). In short, it runs like this:
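Steps: seed 1,500 ESRE-bla HeLa cells per well; incubate overnight at 37 C, 5% CO2; add compounds in DMSO for 5 hr; run FRET substrate 2 hr RT; add CellTiter-Glo, wait 30 min, read luminescence.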

Experiment [7] is described as follows: qHTS assay to identify small molecule antagonists of the retinoid-related orphan receptor gamma (ROR-gamma) signaling pathway - cell viability counter screen (AID 1159520). Note: % is set by controls: 0 for no effect and ±100 for the full control effect; nearly all actives have a fitted effect of over 50% in size. The essentials: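 Tet-on ROR gamma CHO cells were given compounds for 2 hr, then doxycycline hyclate at 1 uM final, and incubated 16 hr at 37 C. Viability was measured as ATP content by CellTiter-Glo luminescence.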

Experiment [8] has as its target Nuclear receptor ROR-gamma (Homo sapiens) (UniProt P51449). Kind of experiment: qHTS assay to identify small molecule antagonists of the retinoid-related orphan receptor gamma (ROR-gamma) signaling pathway (AID 1159521; note: nearly all actives have a fitted effect of over 50% in size; note: potency is the fitted concentration of half-maximal effect;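 for activity change, negative = inhibition: CHO cells with doxycycline inducible ROR-gamma driving an RORE luciferase reporter; top concentration of the series differs between compounds; % is set by controls: 0 for no effect and ±100 for the full control effect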). The essentials: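 Tet-on ROR-gamma CHO cells with ROR response element-luciferase reporter; compounds added 2 hr before 1 uM doxycycline induction, then 16 hr at 37 C. Antagonism scored as decreased ONE-Glo luminescence.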

The nature of experiment [9]: qHTS assay to identify small molecule agonists of the AP-1 signaling pathway - cell viability counter screen (AID 1159525; calls by dose curve; note: nearly all actives have a fitted effect of over 55% in size). The essentials:
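Same-well cytotoxicity counter screen of the Tox21 10K library in ME-180 cells. The readout is ATP-dependent luminescence after 5 h compound treatment. Data are normalised to DMSO and tetra n-octyl ammonium bromide controls.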

Experiment [10] in a line: qHTS assay to identify small molecule agonists of the AP-1 signaling pathway (AID 1159526; calls by dose curve; note: potency is the fitted concentration of half-maximal effect; for activation: % is set by controls: 0 for no effect and ±100 for the full control effect).

For the molecule `COc1ccc(/C=C/S(=O)(=O)NC(=O)c2ccc(C)cc2Cl)cc1`, the call in experiment [1], in experiment [2], in [3], in experiment [4], in experiment [5] and in experiment [6] was inactive. Besides, the molecule was classed as inactive in experiment [9]. Further, the Potency result in experiment [7], in experiment [8] and in experiment [10] was “inactive” in each case.

Take `CCCc1nc(C)c2c(=O)[nH]c(-c3cc(S(=O)(=O)N4CCN(CC)CC4)ccc3OCC)nn12`: the molecule was called inactive in experiment [1], in experiment [2], in [3], in experiment [4], in [5] and in [6]. Besides, the result in [9] was inactive. The Potency entry in experiment [7], in experiment [8] and in experiment [10] was “inactive” in each case.

Turning to `O=[N+]([O-])c1cccc(I)c1`, the call in [1], in [2], in experiment [3], in experiment [4], in experiment [5] and in experiment [6] was inactive. Moreover, in [9], the result was inactive. Further, the Potency entry in experiment [7], in [8] and in experiment [10] was “inactive” in each case.

As for `O=c1[nH][nH]c2ccccc12`, the molecule was classed as inactive in [1], in experiment [2], in experiment [3], in [4], in experiment [5] and in [6]. Further, the outcome in experiment [9] was inactive. Also, the Potency entry in [7] was “inactive”. Moreover, the Potency is 15.6 µM (active) in experiment [8] and 49.9 µM (active) in experiment [10].

Consider `O=C(OCCN1CCOCC1)c1cccnc1Nc1cccc(C(F)(F)F)c1`, for which the molecule was classed as inactive in experiment [1], in experiment [2], in experiment [3], in experiment [4], in experiment [5] and in experiment [6]. Also, the molecule was classed as inactive in experiment [9]. The Potency result in experiment [7], in experiment [8] and in experiment [10] was “inactive” in each case.

`CCOCCn1c(N2CCCN(C)CC2)nc2ccccc21`: the result in experiment [1], in experiment [2], in [3], in [4], in experiment [5] and in [6] was inactive. The result in experiment [9] was inactive. In addition, the Potency entry in experiment [7], in [8] and in experiment [10] was “inactive” in each case.

In the case of `Nc1nc(Cl)nc2c1ncn2[C@H]1C[C@H](O)[C@@H](CO)O1`, the molecule was called inactive in [1], in experiment [2], in experiment [3], in experiment [4], in experiment [5] and in experiment [6]. In addition, the molecule was called inactive in experiment [9]. In addition, the Potency entry in experiment [7], in experiment [8] and in experiment [10] was “inactive” each time.

With `O=C(Cl)c1cc(Cl)cc(Cl)c1`, the molecule was called inactive in [1], in experiment [2], in [3], in experiment [4], in experiment [5] and in experiment [6]. Further, in experiment [9], the molecule was classed as inactive. Further, the Potency result in [7], in experiment [8] and in experiment [10] was “inactive” throughout.

Take `SCCOCCOCCS`: the outcome in experiment [1], in experiment [2], in experiment [3], in [4], in experiment [5] and in [6] was inactive. Moreover, in experiment [9], the call was inactive. The Potency result in [7], in experiment [8] and in experiment [10] was “inactive” in each case.

`CC(C)=CCC[C@H](C)CCO`: the molecule was classed as inactive in [1], in experiment [2], in experiment [3], in experiment [4], in [5] and in experiment [6]. Moreover, the outcome in experiment [9] was inactive. Besides, the Potency entry in experiment [7], in experiment [8] and in experiment [10] was “inactive” in each case.

On to `Cc1c(-c2cccnc2)c2ccccc2n1CCCCC(=O)O`, for which the result in [1], in experiment [2], in [3], in experiment [4], in [5] and in [6] was inactive. Besides, the molecule was classed as inactive in experiment [9]. Besides, the Potency result in [7], in experiment [8] and in experiment [10] was “inactive” each time.

`N#CCCCC(C#N)CCC#N` (stereo unspecified): the result in [1], in experiment [2], in [3], in experiment [4], in experiment [5] and in experiment [6] was inactive. Further, the outcome in [9] was inactive. The Potency result in experiment [7], in [8] and in [10] was “inactive” in each case.

With `O=C(O)c1cccnc1Nc1cccc(C(F)(F)F)c1`, the molecule was called inactive in experiment [1], in experiment [2], in [3], in experiment [4], in [5] and in [6]. In addition, in [9], the result was inactive. In addition, the Potency result in experiment [7], in [8] and in [10] was “inactive” each time.

As to `NC(=O)c1ccccc1C(N)=O`, the molecule was classed as inactive in experiment [1], in [2], in [3], in experiment [4], in experiment [5] and in experiment [6]. Further, the call in experiment [9] was inactive. Moreover, the Potency result in experiment [7], in experiment [8] and in experiment [10] was “inactive” each time.

With `CCCCCCCCCCCCCCCCCCCl`, the activity change, negative = cytotoxicity in [1] is 6.04% [at 5.95 µM]; in experiment [6] it was 2.96% [at 6.95 µM]. The viability change, negative = cytotoxic is -10.5% [at 6.95 µM] in experiment [2] and 1.66% [at 6.97 µM] in experiment [9]. For the same molecule, the values for the activation in experiment [3], in [5] and in experiment [10] were -0.691% [at 6.95 µM], -3.96% [at 6.95 µM] and -4.53% [at 6.97 µM], respectively. For the same molecule, the activity, negative = cytotoxic in experiment [4] was -1.14% [at 6.95 µM]. Besides, in experiment [7], the activity, negative = cytotoxicity was -1.61% [at 8.39 µM]. Further, in experiment [8], the activity change, negative = inhibition is 0.775% [at 8.39 µM].

For the molecule `Cc1cc(C)n(CO)n1`, the call in experiment [1], in experiment [2], in [3], in [4], in experiment [5] and in experiment [6] was inactive. The result in [9] was inactive. The Potency result in [7], in [8] and in experiment [10] was “inactive” each time.

Turning to `CC1(C)CC(O)CC(C)(C)N1[O]`, the result in experiment [1], in experiment [2], in experiment [3], in experiment [4], in experiment [5] and in experiment [6] was inactive. Moreover, the result in [9] was inactive. Also, the Potency result in [7], in experiment [8] and in [10] was “inactive” each time.

`Clc1cccc(C(c2ccc3nc[nH]c3c2)n2ccnc2)c1` (stereo unspecified): the molecule was classed as inactive in [1], in [2], in [3], in experiment [4], in experiment [5] and in [6]. Also, the molecule was classed as inactive in experiment [9]. The Potency entry in experiment [7], in experiment [8] and in experiment [10] was “inactive” each time.

With `Cc1cccc(C)c1NC(=O)CN1CCCC1`, the molecule was called inactive in experiment [1], in experiment [2], in [3], in [4], in [5] and in experiment [6]. The result in experiment [9] was inactive. In addition, the Potency result in experiment [7] and in experiment [8] was “inactive” throughout.

`CCCCCCCCC(=O)OCC(C)OC(=O)CCCCCCCC` (stereo unspecified): the outcome in [1], in experiment [2], in experiment [3], in [4], in [5] and in experiment [6] was inactive. The molecule was called inactive in [9]. For the same molecule, the Potency result in [7] and in experiment [10] was “inactive” throughout.

For the molecule `Cc1cc(C)c(C)c(O)c1`, the molecule was classed as inactive in [1], in experiment [2], in experiment [3], in [4], in experiment [5] and in [6]. In experiment [9], the outcome was inactive. In addition, the Potency result in experiment [7] and in experiment [8] was “inactive” in each case.

With `C=CC(=O)OCCCCCCCCCC`, the outcome in experiment [1], in experiment [2], in experiment [3], in [4], in [5] and in experiment [6] was inactive. In experiment [9], the molecule was classed as inactive. Moreover, the Potency result in experiment [7] and in experiment [8] was “inactive” in each case.

On to `COC(=O)c1cc(Cl)ccc1[N+](=O)[O-]`, for which the outcome in [1], in [2], in experiment [3], in experiment [4], in [5] and in experiment [6] was inactive. Besides, in experiment [9], the call was inactive. Further, the Potency result in experiment [7], in experiment [8] and in experiment [10] was “inactive” each time.
